Assay outcomes from PubChem.
This is one part of a sample in which hits are shown more often than they occur.
CHX counter: Cycloheximide Counterscreen for Small Molecule Inhibitors of Shiga Toxin; cell reporter, cycloheximide protein synthesis inhibition counterscreen; max response, %; hit rate 12% among 300,000; in the data active means max response mostly above about 13%, no sharp cut-off; inactive means mostly below about 14%; further: read at 38.3 µM for the half of the compounds with a filed dose; 0% is about no effect
LmPK inhibitor: qHTS Assay for Inhibitors of Leishmania Mexicana Pyruvate Kinase (LmPK). purified LmPK, Kinase-Glo ATP luminescence, 1 h. hit rate 0.37% among 290,000. Potency, µM (titrated, usually from 57.5 µM), inactives show at the top dose activity change, negative = inhibition, hits mostly inhibitors; further: potency means the concentration at half of the fitted maximal effect; on the % scale 0 is the no-effect control and ±100 the full control effect
Target sequence (Q27686 whole entry, looked up): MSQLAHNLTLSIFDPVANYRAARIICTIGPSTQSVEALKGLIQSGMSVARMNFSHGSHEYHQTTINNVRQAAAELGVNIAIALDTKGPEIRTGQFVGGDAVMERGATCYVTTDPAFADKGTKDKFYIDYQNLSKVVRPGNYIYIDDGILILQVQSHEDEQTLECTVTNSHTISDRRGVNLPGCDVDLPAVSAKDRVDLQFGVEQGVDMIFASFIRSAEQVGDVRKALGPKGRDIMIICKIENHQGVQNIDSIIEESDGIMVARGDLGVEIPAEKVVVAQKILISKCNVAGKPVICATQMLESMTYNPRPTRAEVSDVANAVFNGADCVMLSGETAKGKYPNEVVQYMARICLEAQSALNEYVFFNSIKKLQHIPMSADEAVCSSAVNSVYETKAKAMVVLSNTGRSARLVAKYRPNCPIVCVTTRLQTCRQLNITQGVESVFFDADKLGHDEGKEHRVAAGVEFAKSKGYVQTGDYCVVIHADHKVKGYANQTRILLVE
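Purified LmPK (0.1 nM) with 0.5 mM PEP and 0.1 mM ADP in imidazole buffer pH 7.2 with MgCl2/KCl, 1 h at room temperature. ATP formed was read by luciferase luminescence and normalized to no-enzyme and uninhibited controls.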
Shiga toxin inh: A qHTS for Small Molecule Inhibitors of Shiga Toxin; Vero cells, Shiga toxin protein synthesis inhibition reporter; inhibition, % at 38.7 µM; hit rate 9.2% among 290,000; AID 2315, 2010; in the data active means inhibition mostly above about 28%, no sharp cut-off; inactive means mostly below about 43%; further: 0% is about no effect
RE007 growth inh: qHTS Assay for Inhibitors of the HIV-1 protein Vpr | S. pombe RE007 Vpr strain, BacTiter-Glo ATP luminescence, 24 h | Potency, µM (titrated, usually from 92.2 µM), for the others: top-dose activity change, negative = less growth, usual class: inhibitors | hit rate 0.21% among 360,000 | AID 651644, 2012; active means well fitted falling curve with a large enough effect; inconclusive means small, poorly fitted or top-dose-only effect; inactive means no such curve, though single readings can be large or run the other way; further: potency means the concentration at half of the fitted maximal effect; on the % scale 0 is the no-effect control and ±100 the full control effect; nearly all actives have a fitted effect of over 50% in size
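Fission yeast strain RE007, carrying one chromosomally integrated HIV-1 vpr copy, was seeded at OD 0.01 in PMG+AL medium with 23 nL pinned compound. After 24 h at 30 °C and 99% humidity, viability was read by BacTiter-Glo luminescence.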
Giardia FBPA inh: qHTS Assay for Inhibitors of Fructose-1,6-bisphosphate Aldolase from Giardia Lamblia | A8B2U2 | purified Giardia FBPA | Potency, µM (series often up to 59.6 µM), without a hit: at the top dose activity, negative = inhibition, most hits filed as inhibitors | hit rate 0.71% among 290,000 | AID 2451, 2010; further: potency means the concentration at half of the fitted maximal effect; on the % scale 0 is the no-effect control and ±100 the full control effect; nearly all actives have a fitted effect of over 55% in size
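Giardia FBPA (40 nM reagent) was preincubated 10 min at RT with compound (up to 57.5 uM final), then substrate plus GAPDH/TPI/NAD/arsenate coupling system with diaphorase/resazurin was added; resorufin fluorescence (525/598 nm) was read after 20 min.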
TbPYK inhibitor: qHTS of Trypanosoma Brucei Inhibitors; TbPYK enzyme, Kinase-Glo Plus ATP luminescence, 45 min; pyruvate kinase (Trypanosoma brucei), Q57TT1; hit rate 0.12% among 410,000; Potency, µM (series often up to 76.8 µM), without a hit: at the highest dose activity, negative = inhibition, most hits filed as inhibitors; AID 624173, 2012; further: potency means the concentration at half of the fitted maximal effect; on the % scale 0 is the no-effect control and ±100 the full control effect; nearly all actives have a fitted effect of over 50% in size
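Activity of T. brucei pyruvate kinase was followed by Kinase-Glo Plus luminescence after the enzyme reacted 45 min at room temperature with 130 uM ADP (final) and substrate. Test compounds were added before ADP at multiple concentrations.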
* = called active by the depositor; u = inconclusive; x = not tested or not shown. Unless noted, the call rests on the fitted dose curve; in most records, active means well fitted curve in the direction sought with a large enough effect; inconclusive means small, poorly fitted or top-dose-only effect, or another doubt; inactive means no such curve, though single readings can be large; an effect the other way counts as inactive or inconclusive.

SMILES	CHX counter	LmPK inhibitor	Shiga toxin inh	RE007 growth inh	Giardia FBPA inh	TbPYK inhibitor
O=C1C(=Cc2cccs2)Oc2ccccc21	x	x	x	-19%	x	10%
Cc1nn(-c2ccccc2)c(N2CCCC2)c1/C=N/NC(=S)Nc1ccccc1F	72*	2%	98*	-15%	10%	-13%
CNC(C)C(=O)NC(C(=O)NC(C)C(=O)Nc1cccc2ccccc12)C(C)C (configuration not stated)	x	x	x	3%	x	-2%
COc1ccc(CC(=O)Nc2c(C(=O)Nc3ccc(F)cc3)oc3ccccc23)cc1OC	x	x	x	x	x	6%
CN(C)c1ncc2nc(-c3cccc(C#N)c3)c(=O)n(C[C@H]3CCCO3)c2n1	x	x	x	x	-1%	x
Cc1ccc(CNC(=O)C2CC(c3ccccc3[N+](=O)[O-])=NO2)cc1 (configuration not stated)	13*	0%	-2	-22%	2%	0%
CCN(CC)CCN1C(=O)C(=O)/C(=C(/O)c2ccc(OC(C)C)cc2)C1c1ccncc1 (configuration not stated)	-1	5%	-11	0%	6%	2%
Cc1ccnc2nc(C(=O)Nc3nc4ccccc4s3)nn12	45*	-16%	62*	-16%	-23%	-1%
COc1cccc(NC(=O)c2ccccc2-c2nc(-c3ccccc3)no2)c1	19*	-3%	28	4%	-6%	-5%
COC(=O)c1cc(-c2ccc(Br)cc2)n[nH]1	29*	0%	41*	-27%	2%	3%
Cc1cccc(-n2ccnc2SCC(=O)Nc2ccc3c(c2)OCO3)c1	x	x	x	x	x	-11%
COC(=O)C1CCN(C(c2ccccc2Cl)c2sc3nc(-c4ccco4)nn3c2O)CC1 (configuration not stated)	x	x	x	x	x	-4%
O=C1NCCN(Cc2ccoc2)C1CC(=O)N(Cc1ccccc1)CC1CCC1 (configuration not stated)	13*	6%	34	2%	-4%	-7%
Cc1nc(-c2ccccc2)cs1	2	6%	-16	14%	1%	-12%
COCCNC(=S)NN=C1CCC(c2ccccc2)CC1 (configuration not stated)	-1	4%	15	2%	u	-2%
COc1ccc(CNc2ncnc3ccc(-c4c(C)noc4C)cc23)cc1	7	x	-2	x	-7%	x
O=[N+]([O-])c1cccc(CN2C(COCc3ccccc3)CCC=CS2(=O)=O)c1 (configuration not stated)	38*	x	82*	x	-7%	x
Cc1cc2ncc(-c3ncc(C(F)(F)F)cc3Cl)cn2n1	15*	u	10	-13%	0%	-8%
COc1ccc(-c2cc(C(=O)Nc3cccc(S(=O)(=O)NCc4ccco4)c3)c3ccccc3n2)cc1OC	21*	-2%	41	13%	-7%	-3%
COc1ccc(NC(=O)CSCc2ccccc2C)cc1	54*	-5%	65*	6%	-7%	-12%
CC1=C(Nc2ccc(C(=O)O)cc2)C(=O)c2ccccc2C1=O	13	0%	16	-20%	u	5%
CC(=O)Nc1cc(-c2nc3cc(Cl)ccc3o2)ccc1C	x	x	x	x	x	-2%
CSc1ncccc1C(=O)OCC(=O)c1[nH]c(C)c(C(C)=O)c1C	x	x	x	-8%	x	-1%
Cc1ccc(N=Nc2c(N)n(-c3ccccc3)[nH]c2=O)cc1	38*	-7%	122*	-17%	-4%	-16%
C=CCNc1nc(-c2ccc(OC)cc2OC)cs1	38*	0%	69*	-24%	u	6%
SMILES	CHX counter	LmPK inhibitor	Shiga toxin inh	RE007 growth inh	Giardia FBPA inh	TbPYK inhibitor
COc1cccc(CN2CCSCC2)c1	-8	-6%	-7	80%	u	12%
Cc1cc(Nc2ccccc2F)n2nc(Cc3ccc(Cl)cc3)nc2n1	x	x	x	x	x	-8%
CCCCN(CCCC)S(=O)(=O)c1ccc(NC(=O)Cc2cccs2)cc1	35*	10%	27	-2%	11%	-4%
NCCC[C@@H](CC(=O)N[C@@H]1CCNC[C@H]1C(=O)N[C@H](CC(=O)N[C@@H](CCC(=O)O)CC(=O)O)Cc1ccccc1)NC(=O)C[C@H](Cc1c[nH]c2ccccc12)NC(=O)[C@@H]1CCCC[C@H]1N	x	x	x	x	-22%	x
CCOC(=O)c1cnc(SSc2ncc(C(=O)OCC)c(N)n2)nc1N	-3	0%	x	16%	-16%	u
CCc1ccc(C(=O)N/N=C/c2cccc3ccccc23)nc1	19*	6%	52	-19%	3%	1%
